Results filed as inconclusive are left out. Activity calls are given as the source filed them. Unless noted, calls follow the shape of the dose curve; as a rule, active = well fitted curve in the direction sought with a large enough effect; inconclusive = small, poorly fitted or top-dose-only effect, or another doubt; inactive = no such curve, though single readings can be large; an effect the other way counts as inactive or inconclusive.
Columns and labels:
[1] = qHTS for Inhibitors of Plasmodium falciparum (DD2) proliferation (AID 504314);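 also: parasite DNA measured by SYBR Green fluorescence after red cell lysis; plate controls were DMSO vehicle for no effect and artemisinin wells for full effect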
Method in brief: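 Parasite proliferation measured as SYBR Green signal from Plasmodium DNA, mature erythrocytes lacking DNA. 72 h incubation, 37C; activity scaled between vehicle and 0.29 uM artemisinin, with correction from vehicle-only plates.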

[2] = qHTS for Inhibitors of Plasmodium falciparum (GB4) proliferation (AID 504315);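 also: 0% = DMSO vehicle and -100% = 0.29 µM artemisinin control; nearly all actives have a fitted effect of over 50% in size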
Method in brief: (§1)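 Parasite growth measured as SYBR Green DNA fluorescence (ex 485, em 535 nm) after overnight lysis following 72 h culture at 37 °C, 0.3% parasitemia, 2.5% hematocrit. Values normalized against DMSO and 0.29 uM artemisinin controls, with plate-stack correction.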

[3] = qHTS for Inhibitors of Plasmodium falciparum (CP250) proliferation (AID 504320);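 also: plate controls were DMSO vehicle for no effect and 0.29 µM artemisinin control for full effect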
Method in brief: as §1

[4] = biological target: Atrial natriuretic peptide receptor 1 (Homo sapiens) (UniProt P16066); assay: Natriuretic polypeptide receptor (hNpr1) antagonism - Pilot CMLD screen (AID 1347052; calls by dose curve;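 also: HEK293 cells with hNpr1 stimulated by hNppA peptide at 0.1 nM; cGMP level read as GloSensor luciferase luminescence after agonist stimulation; series mostly up to about 9.2 µM; % is scaled to controls: 0 for no effect and ±100 for the full control effect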)
Chain of Atrial natriuretic peptide receptor 1 (Homo sapiens) (P16066 whole entry, looked up): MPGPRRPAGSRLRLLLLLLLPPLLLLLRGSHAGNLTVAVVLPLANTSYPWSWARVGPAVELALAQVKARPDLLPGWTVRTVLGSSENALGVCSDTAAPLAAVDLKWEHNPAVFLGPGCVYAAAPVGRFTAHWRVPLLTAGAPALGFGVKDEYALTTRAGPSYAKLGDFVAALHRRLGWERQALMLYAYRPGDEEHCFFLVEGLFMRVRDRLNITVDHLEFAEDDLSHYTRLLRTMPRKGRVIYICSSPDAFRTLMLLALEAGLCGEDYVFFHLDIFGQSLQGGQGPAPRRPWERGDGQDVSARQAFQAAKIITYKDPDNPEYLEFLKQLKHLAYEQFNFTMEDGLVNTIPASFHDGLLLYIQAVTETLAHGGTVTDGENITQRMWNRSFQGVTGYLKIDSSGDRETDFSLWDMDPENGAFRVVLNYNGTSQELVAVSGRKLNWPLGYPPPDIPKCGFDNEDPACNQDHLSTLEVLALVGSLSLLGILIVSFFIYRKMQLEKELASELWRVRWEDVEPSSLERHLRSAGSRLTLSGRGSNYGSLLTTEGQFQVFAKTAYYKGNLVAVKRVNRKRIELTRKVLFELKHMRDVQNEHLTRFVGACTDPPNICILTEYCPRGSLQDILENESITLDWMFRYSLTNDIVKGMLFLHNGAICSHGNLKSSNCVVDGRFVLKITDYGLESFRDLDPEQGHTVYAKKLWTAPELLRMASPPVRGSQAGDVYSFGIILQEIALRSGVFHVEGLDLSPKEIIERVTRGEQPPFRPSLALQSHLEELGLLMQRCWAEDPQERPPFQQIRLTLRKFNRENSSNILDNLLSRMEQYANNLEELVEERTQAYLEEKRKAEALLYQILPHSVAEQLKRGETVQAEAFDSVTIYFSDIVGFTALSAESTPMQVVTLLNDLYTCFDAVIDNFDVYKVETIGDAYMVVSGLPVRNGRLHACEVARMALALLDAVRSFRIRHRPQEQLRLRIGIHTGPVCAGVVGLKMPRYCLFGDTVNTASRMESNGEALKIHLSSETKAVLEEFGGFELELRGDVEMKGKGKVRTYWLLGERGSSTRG

[5] = qHTS for Inhibitors of Plasmodium falciparum (7G8) proliferation (AID 504316);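 also: series mostly up to about 6.7 µM; 0% = DMSO vehicle and -100% = 0.29 µM artemisinin full kill; nearly all actives have a fitted effect of over 65% in size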
Method in brief: as §1

[6] = qHTS for Inhibitors of Plasmodium falciparum (HB3) proliferation (AID 504318);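 also: 0% = DMSO vehicle and -100% = artemisinin control; nearly all actives have a fitted effect of over 60% in size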
Method in brief: as §1

C=C(C(C)=O)C(O)c1ccc(C(F)(F)F)cc1 (stereo unspecified)
inactive: Potency [1] | Potency [2] | Potency [3] | Potency [4]

C=CC1=C2C=C(C3CC3)N(c3ccc(OC)cc3)C=C2C(=O)C(C)(OC(=O)c2ccco2)C1=O (stereo unspecified)
inactive: activity, negative = inhibition [1] 0.839% [at 1.12 µM] | Potency [2] | Potency [3] | Potency [4]

C[C@H](NC(=O)N1CCc2nc(COc3ccccc3)c3c(c2C1)CO[C@@H](C)C3)c1ccccc1
inactive: activity, negative = inhibition [1] -0.0576% [at 1.12 µM] | Potency [2] | Potency [3] | Potency [4]

CC1(C)OCC([C@H](O)C2=CCCCC2=O)CO1
inactive: Potency [1] | Potency [2] | Potency [3] | Potency [4]

COC(=O)CCC(=O)OC1(C)C(=O)C=C2C=C(C3CC3)N(CCc3c[nH]c4ccccc34)C=C2C1=O (stereo unspecified)
inactive: Potency [1] | Potency [2] | Potency [3] | Potency [4]

C#CCCCON=C1C[C@@H](O)[C@H](O)[C@H]2[C@@H]3C(=O)N(Cc4ccccc4)C(=O)[C@@H]3CC[C@H]12
inactive: Potency [1] | Potency [2] | Potency [3] | Potency [4]

COC(=O)C1=C(C(=O)OC)[C@@H]2Nc3ccccc3[C@@]23C[C@@H](C(=O)OC)N(C(=O)N2CCNC2=O)C3=N1
inactive: Potency [1] | Potency [2] | Potency [3] | Potency [4]

CCN1C(=O)[C@@H]2[C@H]3[C@H](O)[C@H](O)CC(=NOC[C@H]4O[C@H](c5ccccc5)C=C[C@H]4Oc4ccc(OC)cc4)[C@@H]3CC[C@H]2C1=O
inactive: Potency [1] | Potency [2] | Potency [3] | Potency [4]

Cc1cc2c(c(=O)o1)[C@H]1O[C@](c3ccsc3)(Cc3c1ccc1ccccc31)O2
inactive: Potency [1] | Potency [2] | Potency [3] | Potency [4]

c1ccc(CCc2nc(-c3ccccc3)oc2Nc2ccc3ccccc3c2)cc1
inactive: Potency [1] | Potency [5] | Potency [6] | Potency [3] | Potency [4]

Reference: PubChem BioAssay (NCATS)
